Activity (protection/inhibition) data for three compounds are collected here from PubChem BioAssay AID651871 (Sanford-Burnham Center for Chemical Genomics, 2012).

Where “and” joins values, the source holds several entries; their conditions need not be identical. Identical values can stand only once.

The test system of the experiment is H9c2. Kind of experiment: cardiomyocyte survival under oxidative or metabolic stress – cell-based, panel, H9c2 and HL-1, ATP luminescence, set 2, SAR follow-up (AID 651871).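 Further: cells exposed to stressor for 2 h before ATP readout; reference of the scale not given here.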 The note with it: H9c2/HL-1 cardiomyocytes, 2-deoxyglucose stress, with 2-deoxyglucose; run 1, at 79 µM (top of the series).
On to `CCOC(=O)c1cccc(NC(=O)CNC(=O)c2cc(-c3cc(OC)c(OC)c(OC)c3)nc3ccccc23)c1`, for which the activity (protection/inhibition) amounted to 92.1%.

Take `COc1ccc2c(c1OC)C(=O)N1c3ccccc3C(=O)N(Cc3cccc(Cl)c3Cl)C21` (stereo not drawn): the activity (protection/inhibition) was 80.3% and 69.7% and -3.54%.

Consider `COc1ccc2nc(-c3cc(OC)c(OC)c(OC)c3)cc(C(=O)NCC(=O)Nc3ccc(C(C)=O)cc3)c2c1`, for which the activity (protection/inhibition) came to 74.1%.
